# Results published in ChEMBL document CHEMBL3988442, “University of Dundee, Small-Polar-MMV Screening Library” (2021).
# Hit rate of the full screen: of about 66,000 compounds, about 960 (1.5%) showed an effect of 50% or more. The sample holds strong results, similar compounds and a random draw of the others, so the mix is not that of the screen.
# Tested on: Trypanosoma brucei
# Assay: Trypanosoma brucei 72 hour study
# Type: functional, organism-based
# Parameters: scale not given: in the data most compounds retested in dose-response had high values
smiles,measurement,setting,value
O=C(O)C(F)(F)F.O=C1COC2(CCN(Cc3cccs3)CC2)CN1c1ccsc1,Percent Effect,"30 µM, 30.03 µM",3.746%
CSc1sc(NC(=O)C2CCCN(C(N)=O)C2)nc1C (centres undefined),Percent Effect,"30 µM, 30.03 µM",-35.12%
COCCn1cc(NC(=O)NCC2CCN(c3ccccc3)C2)cn1 (centres undefined),Percent Effect,"30 µM, 30.03 µM",-68.77%
COCCNC(=O)c1nc(-c2ccc3cc[nH]c3c2)no1,Percent Effect,"30 µM, 30.03 µM",-23.6%
CC(C)Oc1ncc(C(=O)N2CCC(CC(N)=O)CC2)cc1Cl,Percent Effect,"30.3 µM, […]",-51.28%
COc1cccc(N2CCN(CC(O)c3cc(C)ccc3C)CC2)c1 (centres undefined),Percent Effect,"30 µM, 30.03 µM",-36.53%
COC1COC2(CCN(Cc3ccccc3C)CC2)C1.O=C(O)C(F)(F)F (centres undefined),Percent Effect,"30 µM, 30.03 µM",-3.278%
CCC1CN(C(=O)c2csc3nc(-c4ccc(Cl)cc4)cn23)CCN1 (centres undefined),Percent Effect,"30 µM, 30.03 µM",66.56%
CC(C)CN1CCC(NC(=O)c2ccc(F)cc2F)CC1,Percent Effect,"30 µM, 30.03 µM",-0.8337%
CO[C@H]1CCN(c2nnc(C)s2)C[C@@H]1Cc1ccccc1.O=C(O)C(F)(F)F,Percent Effect,"30.3 µM, […]",12.72%
Cn1ccnc1-c1ccc(NCCC2COc3ccccc3O2)nn1 (centres undefined),Percent Effect,"30 µM, 30.03 µM",-17.77%
CN1CC[C@]2(CN(CC3CCOC3)C[C@H]2c2ccccc2)C1=O.O=C(O)C(F)(F)F (some centres undefined),Percent Effect,"30.3 µM, […]",-23.92%
Cc1cc(=O)[nH]c(-n2nc(C3CC3)cc2N)n1,Percent Effect,"30 µM, 30.03 µM",-21.61%
COCC1c2c(cnn2CC2CC2)CCN1Cc1cccs1.O=C(O)C(F)(F)F.O=C(O)C(F)(F)F (centres undefined),Percent Effect,"30 µM, 30.03 µM",-88.48%
CCN1CCC2(CC1)CC(NCc1cccc(C)n1)c1ccccc1O2.O=C(O)C(F)(F)F.O=C(O)C(F)(F)F.O=C(O)C(F)(F)F (centres undefined),Percent Effect,"30 µM, 30.03 µM",-8.099%
CC[C@H](C)[C@H](N)C(=O)N1CC(=O)c2sc(NC3CCCCC3)nc2C1,Percent Effect,"30.3 µM, […]",89.66%
COCC1c2c(cnn2CC2CC2)CCN1Cc1nccs1.O=C(O)C(F)(F)F.O=C(O)C(F)(F)F (centres undefined),Percent Effect,"30 µM, 30.03 µM",52.09%
CCCNC(=O)C1CCN(CC(O)c2ccc(C(F)(F)F)cc2)CC1 (centres undefined),Percent Effect,"30.3 µM, […]",11.33%
CCCc1ccc(N2CCN(Cc3nc4ccccc4n3C)CC2)cc1,Percent Effect,"30 µM, 30.03 µM",90.43%
CCc1ccc(CN2Cc3nccn3CC(CN3CCOCC3)C2)o1.O=C(O)C(F)(F)F.O=C(O)C(F)(F)F.O=C(O)C(F)(F)F (centres undefined),Percent Effect,"30 µM, 30.03 µM",29.13%
Cc1ccsc1C(=O)N1CCC2(CC(N(C)c3ccncn3)C2)C1 (centres undefined),Percent Effect,"30.3 µM, […]",-9.037%
O=C(Nc1ccc(F)cc1)N1C[C@H]2C[C@H](C(=O)N3CCCC3)[C@@H](C1)O2,Percent Effect,"30.3 µM, […]",-4.677%
CCc1c(C)nc(-n2nc(-c3cccs3)cc2N)[nH]c1=O,Percent Effect,"30 µM, 30.03 µM",63.75%
Cc1cc(=O)[nH]c(-n2nc(-c3cccs3)cc2N)n1,Percent Effect,"30 µM, 30.03 µM",-18.7%
Cc1nc(-n2nc(-c3cccs3)cc2N)[nH]c(=O)c1C,Percent Effect,"30 µM, 30.03 µM",6.214%
Nc1c(N2CCOCC2)ncnc1N1CCOCC1,Percent Effect,"30.3 µM, […]",-8.78%
same,Percent Effect,"10 mM, 10 mM as filed; unlikely as a test dose",-35.44%
CCN1CC2(CC1=O)CN(Cc1ccco1)CCN(C(=O)C(C)C)C2.O=C(O)C(F)(F)F (centres undefined),Percent Effect,"30 µM, 30.03 µM",0.2286%
Cc1ccc(CN(CCCn2ccnc2)Cc2c(F)cccc2F)s1.O=C(O)CC(O)(CC(=O)O)C(=O)O,Percent Effect,"30.3 µM, […]",-13.01%
CN(Cc1ccncc1)Cc1cnn(-c2ccc(F)cc2)c1,Percent Effect,"30 µM, 30.03 µM",-38.94%
O=C(Cc1ccccc1Cl)Nc1cc(N2CCCC2)ncn1,Percent Effect,"30 µM, 30.03 µM",-11.61%
O=C(Cc1c(F)cccc1Cl)Nc1cc(N2CCCC2)ncn1,Percent Effect,"30 µM, 30.03 µM",-1.859%
O=C(Cc1c(F)cccc1Cl)Nc1cc(N2CCOCC2)ncn1,Percent Effect,"30 µM, 30.03 µM",100.3%
COc1ccc(C(=O)N2CCC(Oc3cccc(C)c3)(C(=O)O)CC2)o1,Percent Effect,"30 µM, 30.03 µM",-24.59%
COCc1ccc(C(=O)N2CCC(Oc3ccccc3)(C(=O)O)CC2)o1,Percent Effect,"30 µM, 30.03 µM",-16.4%
Cc1cccc(OCc2ccc(C(=O)N3N=CCC3(O)C(F)(F)F)o2)c1 (centres undefined),Percent Effect,"30.3 µM, […]",67.46%
O=C(c1ccc(COc2ccc(Cl)cc2)o1)N1N=CCC1(O)C(F)(F)F (centres undefined),Percent Effect,"30.3 µM, […]",99.58%
O=C(c1ccc(COc2ccccc2Cl)o1)N1N=CCC1(O)C(F)(F)F (centres undefined),Percent Effect,"30.3 µM, […]",31%
O=C(Cc1ccc(Cl)cc1)N1CCC(O)(C(F)(F)F)C1 (centres undefined),Percent Effect,"30.3 µM, […]",-19.5%
COc1c(CNCc2ccc(C(=O)N(C)C(C)C)cc2)c(C)nn1C,Percent Effect,10 µM,-22.99%
COc1ccccc1CNCc1nn(-c2ccccc2)c2c1CCC2,Percent Effect,"30 µM, 30.03 µM",105.2%
Cc1c(CNCc2nn(-c3ccccc3)c3c2CCC3)cc(C#N)n1C,Percent Effect,"30 µM, 30.03 µM",-10.92%
Cc1noc(C)c1CNCc1nn(-c2ccccc2)c2c1CCC2,Percent Effect,"30 µM, 30.03 µM",-40.9%
Cc1cncc(C(=O)N2CCO[C@H]3[C@H](OCCN(C)C)CC[C@@H]32)c1.O=C(O)C(F)(F)F.O=C(O)C(F)(F)F,Percent Effect,"30.3 µM, […]",-21.9%
Cc1n[nH]c(C)c1C1COCCN1C(=O)c1cc(F)ccc1F (centres undefined),Percent Effect,"30.3 µM, […]",-0.3197%
CNC(=O)CN1CC[C@H]2CN(C(=O)c3cccn3C)C[C@H]2C1.O=C(O)C(F)(F)F,Percent Effect,"30.3 µM, […]",-42.42%
NC1CCCCN(Cc2cc(-c3ccccc3OC(F)(F)F)no2)C1 (centres undefined),Percent Effect,"30 µM, 30.03 µM",101.5%
OC1COCCN(Cc2cc(-c3ccccc3OC(F)(F)F)no2)C1 (centres undefined),Percent Effect,"30 µM, 30.03 µM",-31.26%
N[C@@H]1CCN(Cc2cc(-c3ccccc3OC(F)(F)F)no2)C[C@H]1O,Percent Effect,"30 µM, 30.03 µM",-20.57%
O=C(O)C(F)(F)F.O=C(O)C(F)(F)F.c1ccc(OCc2nnc3n2CCN(CC2CC2)C3)nc1,Percent Effect,"30 µM, 30.03 µM",16.25%
CC(C)Oc1ncccc1CNC(=O)N1CCC1,Percent Effect,"30.3 µM, […]",-18.33%
COc1ccc(C)cc1C(C)NS(=O)(=O)c1ccc2c(c1)CCC(=O)N2 (centres undefined),Percent Effect,"30 µM, 30.03 µM",-36.95%
COc1ccc(C)cc1CCNS(=O)(=O)c1ccc2c(c1)CCC(=O)N2,Percent Effect,"30 µM, 30.03 µM",-47.2%
COc1ccc(C(C)NS(=O)(=O)c2ccc3c(c2)CCC(=O)N3)cc1F (centres undefined),Percent Effect,"30 µM, 30.03 µM",95.9%
CC(CN1CCOCC1)OC(=O)c1ccccc1Cl.Cl (centres undefined),Percent Effect,"30 µM, 30.03 µM",-53.51%
CC(C)N(C)Cc1cnc2n1CCN(Cc1ccc(F)cc1)C2.O=C(O)C(F)(F)F.O=C(O)C(F)(F)F,Percent Effect,"30.3 µM, […]",5.253%
Cc1c(C(=O)N2CCN(c3ncccn3)CC2)n(C)c2ccc(Cl)cc12,Percent Effect,"30.3 µM, […]",36.3%
Cc1c(C(=O)N2CCN(c3ccccn3)CC2)n(C)c2ccc(Cl)cc12,Percent Effect,"30.3 µM, […]",79.78%
Cc1c(C(=O)N2CCN(C)CC2)n(C)c2ccc(Cl)cc12,Percent Effect,"30.3 µM, […]",12.9%
Cn1ccnc1CN1CCC2(CC1)Cc1ccccc1CNC2=O.O=C(O)C(F)(F)F,Percent Effect,"30.3 µM, […]",-47.04%
CN(C)c1cc(CC(NC(=O)C2CC2)c2ccccc2)nc(C2CC2)n1 (centres undefined),Percent Effect,"30.3 µM, […]",52.69%
CC(C)C(=O)NC(Cc1cc(N(C)C)nc(C2CC2)n1)c1ccccc1 (centres undefined),Percent Effect,"30.3 µM, […]",30.74%
CCC(=O)NC(Cc1cc(N(C)C)nc(C2CC2)n1)c1ccccc1 (centres undefined),Percent Effect,"30.3 µM, […]",13.14%
CC(C)(C)CN1CC(COc2ccccc2)Oc2ccncc2S1(=O)=O (centres undefined),Percent Effect,"30.3 µM, […]",-12.26%
O=C(O)C(F)(F)F.c1coc(CN2CCO[C@H]3[C@@H](OCC4CC4)CC[C@@H]32)c1,Percent Effect,"30.3 µM, […]",-12.22%
Cc1nc(CN2CCN(C)C(=O)C23CCN(C(C)C)CC3)cs1.O=C(O)C(F)(F)F,Percent Effect,"30.3 µM, […]",-9.175%
COCCOc1ccc(CNCC2CNc3cc(C)nn3C2)cn1 (centres undefined),Percent Effect,"30.3 µM, […]",6.502%
Cc1cc2n(n1)CC(CNCc1ccc(OCC3CC3)nc1)CN2 (centres undefined),Percent Effect,"30.3 µM, […]",69.29%
same,Percent Effect,"10 mM, 10 mM as filed; unlikely as a test dose",-5.536%
c1cc2n(n1)CC(CNCc1ccc(OC3CCCC3)nc1)CN2 (centres undefined),Percent Effect,"30.3 µM, […]",80.85%
same,Percent Effect,"10 mM, 10 mM as filed; unlikely as a test dose",9.3%
c1cc(CNCC2CNc3ccnn3C2)cc(OC2CCCC2)n1 (centres undefined),Percent Effect,"30.3 µM, […]",16.86%
Cc1ccc(CNCC2CNc3cc(C)nn3C2)cn1 (centres undefined),Percent Effect,"30.3 µM, […]",-20.04%
COc1ccc(CNCC2CNc3cc(C)nn3C2)cn1 (centres undefined),Percent Effect,"30.3 µM, […]",11.94%
Cc1cc2n(n1)CC(CNCc1ccc(Oc3ccccc3)nc1)CN2 (centres undefined),Percent Effect,"30.3 µM, […]",53.59%
Fc1ccc(Oc2ccc(CNCC3CNc4ccnn4C3)cn2)cc1 (centres undefined),Percent Effect,"30.3 µM, […]",22.41%
same,Percent Effect,"10 mM, 10 mM as filed; unlikely as a test dose",-33.28%
c1cc2n(n1)CC(CNCc1ccc(OC3CCCCC3)nc1)CN2 (centres undefined),Percent Effect,"30 µM, 30.03 µM",28.54%
Fc1cccc(Oc2ccc(CNCC3CNc4ccnn4C3)cn2)c1 (centres undefined),Percent Effect,"30 µM, 30.03 µM",11.44%
c1ccc(Oc2ccc(CNCC3CNc4ccnn4C3)cn2)cc1 (centres undefined),Percent Effect,"30.3 µM, […]",59.34%
same,Percent Effect,"10 mM, 10 mM as filed; unlikely as a test dose",-30.66%
Cc1cc2n(n1)CC(CNCc1ccc(-n3cccn3)nc1)CN2 (centres undefined),Percent Effect,"30 µM, 30.03 µM",-7.458%
O=C(Nc1cccn(Cc2ccc(F)cc2)c1=O)c1csnn1,Percent Effect,"30 µM, 30.03 µM",-24.79%
CN(C(=O)Cc1ccccc1Cl)C1CCN(c2ccccn2)CC1,Percent Effect,10 µM,-27.72%
same,Percent Effect,"30.3 µM, […]",20.76%
Cn1cc(C(O)CNC(=O)c2ccc(F)cc2Cl)cn1 (centres undefined),Percent Effect,"30 µM, 30.03 µM",3.538%
CCN1Cc2nc(OC)c(CNC(=O)CCC3CCCC3)cc2C1=O,Percent Effect,"30 µM, 30.03 µM",-13.67%
O=C(C1CC=CC1)N1C[C@@H](OCc2cccnc2)[C@H]2OCCC[C@H]21.O=C(O)C(F)(F)F,Percent Effect,"30 µM, 30.03 µM",39.05%
CCc1nccn1-c1cncc(C2CCCN2)n1.Cl (centres undefined),Percent Effect,"30.3 µM, […]",-8.115%
N#Cc1cccc(CN2Cc3nccn3CC(CN3CCCC3)C2)c1.O=C(O)C(F)(F)F.O=C(O)C(F)(F)F (centres undefined),Percent Effect,"30 µM, 30.03 µM",-41.66%
CC(=O)NCC1CCN(c2cc(C)nc(-c3ccncc3)n2)CC1,Percent Effect,10 µM,-42.73%
Cc1cc(N2CCC(Cc3ccccc3)CC2)nc(-c2ccncc2)n1,Percent Effect,"30.3 µM, […]",99.65%
Cc1cc(N2CCC(CC(N)=O)CC2)nc(-c2ccncc2)n1,Percent Effect,"30.3 µM, […]",0.7336%
Cc1ccc(C(=O)N2CCC3(CC2)CC(N2CCCC2)C3)cc1.O=C(O)C(F)(F)F,Percent Effect,"30.3 µM, […]",-4.803%
Cc1ccc(N2CCC3(CN(Cc4cccs4)CCC3(F)F)C2)nn1.O=C(O)C(F)(F)F (centres undefined),Percent Effect,"30.3 µM, […]",-34.83%
Cc1ccc(CN2CCn3c(C(=O)N(C)C)cnc3C2)cc1.O=C(O)C(F)(F)F,Percent Effect,"30.3 µM, […]",-165%
Cl.Cn1cc([C@@H]2CN(S(=O)(=O)c3ccccc3F)C[C@H]2N)c2ccncc21,Percent Effect,"30.3 µM, […]",53.59%
Cl.Cn1cc([C@@H]2CN(S(=O)(=O)c3cccnc3)C[C@H]2N)c2ccncc21,Percent Effect,"30.3 µM, […]",-9.979%
Cl.Cn1cc([C@@H]2CN(S(C)(=O)=O)C[C@H]2N)c2ccncc21,Percent Effect,"30.3 µM, […]",-16.68%
